Test results published in PubChem BioAssay (EPA / NIEHS).
Activity calls are given as the source filed them. How the source made its calls: active means hit-call score of the fitted dose curve at least 0.9, where 1 is the maximum; inactive means score below 0.9.

Read-out: MicroRNA 122 (MIR122), gene 406906
Experiment: LTEA_HepaRG_MIR122: Life Technologies and Expression Analysis (LTEA) Assay for MicroRNA 122 (MIR122) using HepaRG (AID 2283516)
Conditions: mRNA level, 48 h; actives raise or lower the signal
Procedure: LTEA_HepaRG is a cell based, multiplexed-readout assay that uses HepaRG, a human liver cell line, with measurements taken at 48 hours after chemical dosing on a 96-well plate.LTEA_HepaRG_MIR122 is one of 102 assay component(s) measured in the LTEA HepaRG cell culture assay. It is a marker of MicroRNA.Data from the assay component LTEA_HepaRG_MIR122 was analyzed into 1 endpoint. This assay endpoint, LTEA_HepaRG_MIR122, was analyzed with bidirectional fitting relative to DMSO as the negative control and baseline of activity. Using a type of inducible reporter, measures of mRNA induction for gain or loss-of-signal activity can be used to understand regulation of transcription factor activity. To generalize the intended target to other relatable targets, this assay endpoint is annotated to the microrna intended target family, where the subfamily is post-transcriptional regulation.
A total of 1060 chemcials from the ToxCast library were tested in eight-point concentration-response experiments. Cell culture and cytotoxicity assays were conducted at Thermo Fisher Scientific's Custom Services facility (Madison, WI). A single lot of human HepaRG cells (Thermo Fisher Scientific, Frederick, MD) was used for the cell culture experiments. 96-well format collagen type I coated plates of human HepaRG cells were prepared using established methods. Briefly, cryopreserved HepaRG cells were thawed, plated at a density of approximately 100,000 cells/well in HepaRG Thaw, Plate, and General Purpose media (HPRG770, Thermo Fisher Scientific), and incubated for 48 hours. 0.5% DMSO was selected as vehicle control to balance the requisite need of DMSO in HepaRG cultures to maintain differentiation (for example, baseline metabolism, proportions of hepatocytes vs. cholangiocytes), while enabling further hepatic receptor pathway activation (for example, PXR and CAR) in response to chemical exposure. 48 hours after plating, the culture medium was replaced with HepaRG Serum-Free Incudtion Media. Cells were exposed to each test chemical in duplicate and maintained in CO2 incubators for another 48 hours. Chemical plates were thawed to room temperature and 200x concentrations of treatment groups were prepared. 8-point conentration-reponse curves were made with the highest exposure at 100 uM, followed by half-log dilutions, all in 0.5% DMSO. Each test plate contained variouse controls, induction positive controls (1mM phenobarbital), cytotoxicity positive controls ([…] aflatoxin B1), vehicle controls (0.5% DMSO), and total lysis controls (0.5% DMSO). Cell morphology images were taken using an Essen IncuCyte FLR automated microscope, with six 96-well plates imaged in about 24 minutes. Images were captured and exported and JPEG files. Spent culture media was transfered to black-well plates for the LDH assay, and remaining media was sorted at -80 C for later use. Cells were treated with RLT buffer and frozen until shipped for gene expression analysis. Total RNA was isolated from the cell suspension in 75 uL of Buffer RLT (Qiagen, Germantown, MD 20874) by Quintiles/Expression Analysis (Durham, NC) using a custom isolation procedure. Total RNA from each plate well was transferred to a preamplification plate. Fluidigm's 96.96 Dynamic ArrayTM (Fluidigm, Amsterdam, the Netherlands) technology was used for gene expression analyses by quantitative reverse transcription polymerase chain reaction (qRT-PCR, performed by Quintiles/Expression Analysis, Durham, NC)89. Standard TaqManTM Assays (Applied Biosystems/ThermoFisher Scientific, Foster City, CA) were used to assess the expression of 93 genes selected based on their selectivity and sensitivity to important hepatic receptors known to be modulated by environmental chemicals; importance in human hepatocyte functionality; and hepatotoxicity. […]

**Q.** How did the outcome turn out when `O=c1[nH]c2ccc(S(=O)CCN3CCC(Cc4ccc(F)cc4)CC3)cc2o1` (stereo not given) was run?
**A.** inactive

**Q.** With `O=C(CCCCCCCCc1cccnc1)N1CCC(C=C(c2ccccc2)c2ccccc2)CC1` as the compound, how does the AC50 read?
**A.** 26.5 µM (active)

**Q.** `CC[C@H](C)C(=O)O[C@H]1C[C@@H](C)C=C2C=C[C@H](C)[C@H](CC[C@@H]3C[C@@H](O)CC(=O)O3)[C@H]21` was tested. Which outcome did it give?
**A.** inactive

**Q.** For `NC(=O)NO`, which outcome is on record?
**A.** inactive

**Q.** With `CCN(C(=O)c1cc(C)cc(OC[C@H](C)Nc2ccncc2)c1)C(C)C` as the compound, how does the AC50 read?
**A.** 33.8 µM (active)

**Q.** For `Cc1[nH]cnc1C[C@H]1CCc2c(C)c3ccccc3n2C1=O`, which AC50 is on record?
**A.** 14.1 µM (active)

**Q.** With `CC(C)(O)c1coc(S(=O)(=O)NC(=O)Nc2c3c(cc4c2CCC4)CCC3)c1` as the compound, how does the outcome read?
**A.** inactive

**Q.** Which outcome does the source give for `C=CCCCCCCCCC(=O)O` here?
**A.** inactive

**Q.** For `CCCCC(CC)COC(=O)c1ccc(C(=O)OCC(CC)CCCC)cc1` (stereo not given), which outcome is on record?
**A.** inactive

**Q.** With `O=P(OC(CCl)CCl)(OC(CCl)CCl)OC(CCl)CCl` as the compound, how does the AC50 read?
**A.** 59.6 µM (active)

**Q.** How did the outcome turn out when `C1N2CN3CN1CN(C2)C3` was run?
**A.** inactive

**Q.** For `CC1(C)C(=O)N(Br)C(=O)N1Br`, which outcome is on record?
**A.** inactive

**Q.** How did the outcome turn out when `CCOC(=O)CC(CC(=O)OCC)(OC(C)=O)C(=O)OCC` was run?
**A.** inactive

**Q.** Which outcome does the source give for `CC[C@H]1OC(=O)[C@H](C)[C@@H](O[C@H]2C[C@@](C)(OC)[C@@H](O)[C@H](C)O2)[C@H](C)[C@@H](O[C@@H]2O[C@H](C)C[C@H](N(C)C)[C@H]2O)[C@](C)(O)C[C@@H](C)C(=O)[C@H](C)[C@@H](O)[C@]1(C)O` here?
**A.** inactive

**Q.** How did the outcome turn out when `CCCCCCCCCCCCc1ccccc1` was run?
**A.** inactive

**Q.** How did the outcome turn out when `O=C1CCCCCN1` was run?
**A.** inactive

**Q.** How did the outcome turn out when `O=C(NS(=O)(=O)/C=C/c1ccccc1)c1ccc(F)cc1Cl` was run?
**A.** inactive

**Q.** For `CCOC(=O)c1ccc(C2CCC(NC[C@H](O)COc3ccc(O)c(NS(C)(=O)=O)c3)CC2)cc1` (stereo not given in full), which outcome is on record?
**A.** inactive

**Q.** `Cc1ccc(N)cc1O` was tested. Which outcome did it give?
**A.** inactive

**Q.** With `COC(=O)CC(=O)OC` as the compound, how does the outcome read?
**A.** inactive

**Q.** Which outcome does the source give for `CC(C)CCO` here?
**A.** inactive

**Q.** For `CN(C)c1ccc(N=NS(=O)(=O)O)cc1`, which outcome is on record?
**A.** inactive

**Q.** Which AC50 does the source give for `CCc1cc(SCc2sc(-c3ccc(C(F)(F)F)cc3)nc2CN2CCN(c3ccc(OC)cc3)CC2)ccc1OCC(=O)O` here?
**A.** 93.4 µM (active)

**Q.** How did the outcome turn out when `COc1ccc(/C=C/S(=O)(=O)NC(=O)c2ccc(C)cc2Cl)cc1` was run?
**A.** inactive

**Q.** How did the AC50 turn out when `Fc1ccccc1[C@@H](F)COC1CCC(Nc2ncnc3[nH]ncc23)CC1` (stereo not given in full) was run?
**A.** 56.5 µM (active)

**Q.** Which outcome does the source give for `CCCC(=O)OCC` here?
**A.** inactive

**Q.** Which AC50 does the source give for `CC(C)c1cccc(C(C)C)c1N1C(=O)c2ccc(O)cc2C1=O` here?
**A.** 93.6 µM (active)

**Q.** Which outcome does the source give for `CCNc1ccccc1` here?
**A.** inactive

**Q.** With `COc1ccc(-n2nc(C(F)F)cc2-c2ccc(S(C)=O)cc2)cc1` (stereo not given) as the compound, how does the outcome read?
**A.** inactive

**Q.** How did the outcome turn out when `O=C(O)CC(O)C(=O)O` (stereo not given) was run?
**A.** inactive

**Q.** With `CCCCCCCCO` as the compound, how does the outcome read?
**A.** inactive

**Q.** For `O=C(O)CCN(C1(C(=O)NO)CCCC1)S(=O)(=O)c1ccc(Oc2ccc(F)cc2)cc1`, which outcome is on record?
**A.** inactive

**Q.** `Cc1c(-c2cccnc2)c2ccccc2n1CCCCC(=O)O` was tested. Which outcome did it give?
**A.** inactive

**Q.** For `CC(C)=CCC/C(C)=C/CO`, which outcome is on record?
**A.** inactive

**Q.** Which outcome does the source give for `CCCCC(CC)COC(=O)CCCCCCCCC(=O)OCC(CC)CCCC` (stereo not given) here?
**A.** inactive

**Q.** Which AC50 does the source give for `O=C(OC[C@H]1O[C@@H](OC(=O)c2cc(O)c(O)c(OC(=O)c3cc(O)c(O)c(O)c3)c2)[C@H](OC(=O)c2cc(O)c(O)c(OC(=O)c3cc(O)c(O)c(O)c3)c2)[C@@H](OC(=O)c2cc(O)c(O)c(OC(=O)c3cc(O)c(O)c(O)c3)c2)[C@@H]1OC(=O)c1cc(O)c(O)c(OC(=O)c2cc(O)c(O)c(O)c2)c1)c1cc(O)c(O)c(OC(=O)c2cc(O)c(O)c(O)c2)c1` here?
**A.** 9.05 µM (active)

**Q.** How did the AC50 turn out when `CCCN(C1CCN(C(=O)C2CCNCC2)CC1)[C@@H]1CCc2ccc(OC)cc2C1` was run?
**A.** 80 µM (active)

**Q.** Which outcome does the source give for `CC(C)=CCCC(C)CCO` (stereo not given) here?
**A.** inactive

**Q.** For `CC(C)CCCCCCOC(=O)c1ccc(C(=O)OCCCCCCC(C)C)c(C(=O)OCCCCCCC(C)C)c1`, which outcome is on record?
**A.** inactive

**Q.** Which outcome does the source give for `CC(=O)OCCC(C)C` here?
**A.** inactive
